Laboratory results taken from PubChem BioAssay (Tox21).
Results filed as inconclusive are left out. Calls of active or inactive are those of the source. Unless noted, calls follow the shape of the dose curve; as a rule, active = well fitted curve in the direction sought with a large enough effect in the repeat runs; inconclusive = weak or mixed curves; inactive = no such curve, though single readings can be large; an effect the other way counts as inactive or inconclusive.

What was measured:
[1] = qHTS assay to test for compound auto fluorescence at 535 nm (green) in HEK293 cells (AID 720680)
[2] = qHTS assay to test for compound auto fluorescence at 460 nm (blue) in HEK293 cell free culture (AID 720681)
Procedure, shortened: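 Test compounds were pinned into cell-free culture medium (DMEM with 10% FBS) and fluorescence was read directly at Ex/Em 405/460 nm. Signals were expressed as fluorescence equivalents of triamterene, with DMSO vehicle as control.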

[3] = qHTS assay to test for compound auto fluorescence at 535 nm (green) in HEK293 cell free culture (AID 720682)
Procedure, shortened: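 No cells present: wells hold DMEM supplemented with 10% FBS, into which compound or vehicle is pinned. Green emission is then recorded (485 nm excitation, 535 nm emission) and scaled to fluorescein.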

[4] = qHTS assay to test for compound auto fluorescence at 590 nm (red) in HEK293 cell free culture (AID 720683)
Procedure, shortened: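 Tox21 10K library compounds were pinned into cell-free DMEM with 10% FBS and fluorescence was read at excitation 540 nm. Activity is expressed as Rose Bengal sodium equivalency.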

[5] = qHTS assay to test for compound auto fluorescence at 460 nm (blue) in HepG2 cell free culture (AID 720685)
Procedure, shortened: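 Compound (23 nL) or DMSO pinned into cell-free MEM with 10% FBS; blue fluorescence read at 405/460 nm excitation/emission, expressed as auto-fluorescence equivalency to triamterene.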

[6] = qHTS assay to test for compound auto fluorescence at 535 nm (green) in HepG2 cell free culture (AID 720686)
[7] = qHTS assay to test for compound auto fluorescence at 460 nm (blue) in HepG2 cells (AID 720687)
Procedure, shortened: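 Cells (2,000/well in MEM with 10% FBS) attached overnight at 37 C, then were exposed to compound or DMSO for 1 hr at 37 C, 5% CO2. Fluorescence read at Ex/Em 405/460 nm, expressed as triamterene-equivalent signal.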

[8] = biological target: Glucocorticoid receptor (Homo sapiens) (UniProt P04150); test: qHTS assay to identify small molecule agonists of the glucocorticoid receptor (GR) signaling pathway (AID 720691; active = well fitted activation curve with a large enough effect in the signal ratio in the repeat runs, not every such curve was filed as active; the % refers to the signal ratio); settings: GR-bla HeLa, beta-lactamase reporter ratio, 18 h; activation: at 62.4 µM (top of the series)
Procedure, shortened: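 Beta-lactamase reporter activity, read as fluorescence intensity, was measured in GR-bla HeLa cells exposed to compounds for 18 h at 37 C and then loaded with LiveBLAzer B/G FRET substrate for 2 h at room temperature.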

[9] = qHTS assay to identify small molecule antagonists of the glucocorticoid receptor (GR) signaling pathway - cell viability counter screen (AID 720693); also: nearly all actives have a fitted effect of over 55% in size
[10] = qHTS assay for identifying genotoxic compounds that show differential cytotoxicity against isogenic chicken DT40 cell lines with known DNA damage response pathways - wild type cell line (AID 743012); also: nearly all actives have a fitted effect of over 60% in size
Procedure, shortened: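 Quantitative HTS on parental DT40 cells: 40 h compound treatment at 37 C/5% CO2, with viability then determined by CellTiter-Glo luminescence. Values serve as the DNA repair-proficient reference for differential cytotoxicity.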

[11] = qHTS assay for identifying genotoxic compounds that show differential cytotoxicity against isogenic chicken DT40 cell lines with known DNA damage response pathways - Rev3 mutant cell line (AID 743014); also: nearly all actives have a fitted effect of over 55% in size
[12] = qHTS assay for identifying genotoxic compounds that show differential cytotoxicity against isogenic chicken DT40 cell lines with known DNA damage response pathways - Rad54/Ku70 mutant cell line (AID 743015); also: nearly all actives have a fitted effect of over 60% in size
[13] = qHTS assay to identify small molecule antagonists of the androgen receptor (AR) signaling pathway - cell viability counter screen (AID 743033; also: nearly all actives have a fitted effect of over 45% in size)
[14] = qHTS assay to identify small molecule antagonists of the androgen receptor (AR) signaling pathway using the MDA cell line - cell viability counter screen (AID 743041; also: nearly all actives have a fitted effect of over 45% in size)
Procedure, shortened: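 Viability counter screen run alongside the AR antagonist reporter: cells seeded 5 h before compound, R1881 added, 16 h incubation at 37C without CO2, fluorescent CellTiter-Fluor signal quantified.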

[15] = qHTS assay to test for compound auto fluorescence at 590 nm (red) in HepG2 cell free culture (AID 720684)
Procedure, shortened: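 Measured in medium alone (MEM containing 10% FBS) following pintool addition of compound; emission at 590 nm with 540 nm excitation, referenced to Rose Bengal sodium.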

[16] = biological target: Glucocorticoid receptor (Homo sapiens) (UniProt P04150); test: qHTS assay to identify small molecule antagonists of the glucocorticoid receptor (GR) signaling pathway (AID 720692; active = well fitted inhibition curve with a large enough effect in the signal ratio in the repeat runs, not every such curve was filed as active; the % refers to the signal ratio)
Procedure, shortened: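 Fluorescence from cleaved LiveBLAzer B/G FRET substrate reports GRE-driven beta-lactamase in HeLa cells; compounds are tested against 5 nM dexamethasone (final) over 18 h at 37 C, substrate incubation 2 h at room temperature.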

[17] = biological target: Androgen receptor (Homo sapiens) (UniProt P10275); test: qHTS assay to identify small molecule antagonists of the androgen receptor (AR) signaling pathway (AID 743035; active = well fitted inhibition curve with a large enough effect in the signal ratio in the repeat runs, not every such curve was filed as active; the % refers to the signal ratio)
Procedure, shortened: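 Cell line: GeneBLAzer AR-UAS-bla GripTite (HEK293). Stimulus: R1881 added after compound. Exposure: 16 h, 37C, 5% CO2. Readout: LiveBLAzer B/G FRET fluorescence after 2 h at room temperature.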

[18] = biological target: Androgen receptor (Homo sapiens) (UniProt P10275); test: qHTS assay to identify small molecule agonists of the androgen receptor (AR) signaling pathway using the MDA cell line (AID 743040; also: nearly all actives have a fitted effect of over 20% in size)
Procedure, shortened: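 Luminescence from ONE-Glo, read after 30 min at room temperature, reflects MMTV-driven luciferase in MDA-kb2 cells (AR- and GR-responsive). Treatment lasted 16 h at 37C, 0% CO2.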

[19] = biological target: Androgen receptor (Homo sapiens) (UniProt P10275); test: qHTS assay to identify small molecule antagonists of the androgen receptor (AR) signaling pathway using the MDA cell line (AID 743042; also: nearly all actives have a fitted effect of over 55% in size)
Procedure, shortened: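 MDA-kb2 cells (human breast carcinoma, stably carrying an MMTV-luciferase reporter responsive to AR and GR) were plated at 3,000 cells/well and preincubated 5 hr at 37C, then given compound plus R1881 agonist for 16 h. ONE-Glo luminescence was read.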

Measured: Potency

Sequence of Androgen receptor (Homo sapiens) (P10275 whole entry, looked up): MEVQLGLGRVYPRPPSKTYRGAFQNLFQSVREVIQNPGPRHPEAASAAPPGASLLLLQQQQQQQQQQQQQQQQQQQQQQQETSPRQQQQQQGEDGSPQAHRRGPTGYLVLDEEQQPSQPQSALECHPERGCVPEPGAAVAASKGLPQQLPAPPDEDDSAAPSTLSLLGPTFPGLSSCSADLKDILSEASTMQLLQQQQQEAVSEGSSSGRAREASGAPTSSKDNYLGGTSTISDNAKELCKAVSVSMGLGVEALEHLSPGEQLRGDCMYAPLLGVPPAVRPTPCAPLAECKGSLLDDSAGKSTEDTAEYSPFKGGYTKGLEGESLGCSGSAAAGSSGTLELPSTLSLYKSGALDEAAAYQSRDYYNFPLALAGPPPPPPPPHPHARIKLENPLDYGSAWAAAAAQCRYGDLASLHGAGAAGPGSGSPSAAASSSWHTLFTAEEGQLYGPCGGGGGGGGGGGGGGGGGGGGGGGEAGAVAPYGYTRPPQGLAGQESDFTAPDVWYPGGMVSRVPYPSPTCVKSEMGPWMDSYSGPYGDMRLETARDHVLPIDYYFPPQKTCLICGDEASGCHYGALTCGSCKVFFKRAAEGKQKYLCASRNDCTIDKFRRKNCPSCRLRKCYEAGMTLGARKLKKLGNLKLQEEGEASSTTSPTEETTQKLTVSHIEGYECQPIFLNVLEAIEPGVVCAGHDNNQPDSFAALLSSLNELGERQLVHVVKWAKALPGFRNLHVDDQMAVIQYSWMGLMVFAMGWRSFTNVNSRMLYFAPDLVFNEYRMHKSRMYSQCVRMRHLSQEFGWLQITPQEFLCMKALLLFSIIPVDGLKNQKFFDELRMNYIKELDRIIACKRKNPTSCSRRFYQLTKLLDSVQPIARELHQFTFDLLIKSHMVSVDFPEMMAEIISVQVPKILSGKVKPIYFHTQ
Sequence of Glucocorticoid receptor (Homo sapiens) (P04150 whole entry, looked up): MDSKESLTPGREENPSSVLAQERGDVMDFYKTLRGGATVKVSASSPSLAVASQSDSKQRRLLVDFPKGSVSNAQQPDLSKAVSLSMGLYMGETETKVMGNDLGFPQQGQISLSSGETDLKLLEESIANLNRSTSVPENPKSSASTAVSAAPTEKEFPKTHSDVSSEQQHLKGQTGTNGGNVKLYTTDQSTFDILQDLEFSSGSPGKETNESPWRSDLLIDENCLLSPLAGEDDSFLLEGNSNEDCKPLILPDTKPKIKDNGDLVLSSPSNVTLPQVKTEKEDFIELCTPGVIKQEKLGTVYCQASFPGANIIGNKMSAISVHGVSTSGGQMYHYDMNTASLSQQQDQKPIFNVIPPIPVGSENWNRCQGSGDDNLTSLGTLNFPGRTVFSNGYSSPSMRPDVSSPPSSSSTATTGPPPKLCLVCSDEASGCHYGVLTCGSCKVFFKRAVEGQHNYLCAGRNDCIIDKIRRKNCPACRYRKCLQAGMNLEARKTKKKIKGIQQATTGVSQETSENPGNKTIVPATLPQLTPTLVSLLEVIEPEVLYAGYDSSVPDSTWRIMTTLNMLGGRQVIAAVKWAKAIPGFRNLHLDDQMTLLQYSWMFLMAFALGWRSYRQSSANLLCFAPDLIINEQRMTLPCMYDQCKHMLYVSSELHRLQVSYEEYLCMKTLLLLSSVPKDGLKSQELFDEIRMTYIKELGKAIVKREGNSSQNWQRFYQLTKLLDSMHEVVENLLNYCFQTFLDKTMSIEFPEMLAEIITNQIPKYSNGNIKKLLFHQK

CC(=O)OCC(=O)[C@@]1(O)CC[C@H]2[C@@H]3CCC4=CC(=O)CC[C@]4(C)C3=CC[C@@]21C
not listed: [15] | [16] | [17] | [18] | [19]
inactive: all other assays above

C/C=C/C1=C(C(=O)O)N2C(=O)[C@@H](NC(=O)[C@H](N)c3ccc(O)cc3)[C@H]2SC1
not listed: [5] | [7]
inactive: all other assays above

CC1CCCC(C)N1NC(=O)c1ccc(Cl)c(S(N)(=O)=O)c1 (centres undefined)
not listed: [5] | [7] | [11] | [12] | [17] | [18] | [19]
inactive: all other assays above

CCOC(=O)Cc1ccc(-c2ccccc2)cc1
not listed: [5] | [8] | [10] | [11] | [16] | [17] | [18] | [19]
inactive: all other assays above

CC(=O)Nc1ccc(OC(C)=O)cc1
not listed: [15] | [17] | [18] | [19]
inactive: all other assays above

COc1cc2c(cc1OC)[C@@H](Cc1cc(OC)c(OC)c(OC)c1)[N+](C)(CCCOC(=O)CC/C=C/CCC(=O)OCCC[N+]1(C)CCc3cc(OC)c(OC)cc3[C@H]1Cc1cc(OC)c(OC)c(OC)c1)CC2 (some centres undefined)
not listed: [7] | [8] | [16] | [17] | [18] | [19]
inactive: all other assays above

NCC1CCC(C(=O)O)CC1 (centres undefined)
not listed: [7] | [8] | [13] | [16] | [17] | [18] | [19]
inactive: all other assays above
